# Reference: the supplement of paper PMC7156485
# Structures can show the parent of a compound that is named as a salt.
# Test system: TDF
# Assay: cell number relative to DMSO (% of DMSO); higher = more cells (less growth inhibition / toxicity)
# Conditions: concentration: 10 µM; 24 h
# Procedure, shortened: (§1)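 HCC1569 and TDF cells were seeded at 800 per well in 384-well plates in RPMI with 10% FBS and treated with compounds at 10 µM for 24 h at 37 °C, in triplicate. After fixation in 3.7% formaldehyde, cells were stained with a rabbit anti-H1.0 antibody, an AlexaFluor 647 secondary and DAPI, and six fields per well were imaged at ×10. H1.0 nuclear intensity or cell number is given as percent of the plate control, using the median of replicates, with HCC1569 values smoothed for positional effects.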
# 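Throughout, for H1.0 immunofluorescence intensity relative to DMSO: TDF is a line of transformed human dermal fibroblasts of mesenchymal origin.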
# 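Throughout, for cell number relative to DMSO: TDF denotes transformed human dermal fibroblasts of mesenchymal origin.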
row,Structure (SMILES),cell number
1,CC12C=Cc3occc3C1CCC13CC(=O)C(CCC12)C3 (stereo not given) [16-Oxokahweol],98.5
2,CCC1(c2ccccc2)C(=O)NCNC1=O [Primidone],97.2
3,CC1(C)CC1C(=O)NC(=CCCCCSCC(N)C(=O)O)C(=O)O (stereo not given) [Cilastatin],94
4,O=C1c2c(O)cc(O)cc2OC(c2ccc(O)c(O)c2)C1O (racemic),109
5,CCCNCC(O)COc1ccccc1C(=O)CCc1ccccc1.Cl (stereo not given) [Propafenone hydrochloride],103

# Test system: TDF
# Assay: H1.0 immunofluorescence intensity relative to DMSO (% of DMSO); higher = stronger H1.0 induction, active = 120 or more
# Conditions: concentration: 10 µM; 24 h
# Procedure, shortened: as §1
row,Structure (SMILES),H1.0 immunofluorescence intensity
1,Cl.N=C(N=C(N)N)N1CCOCC1 [Moroxydine.HCl],98.7 (inactive)
2,C=C1C(=CC=C2CCCC3(C)C2CCC3C(C)CCCC(C)C)CC(O)CC1O (stereo not given) [Alfacalcidol],96.5 (inactive)
3,"CCCCCC(=O)c1c(O)c(Cl)c(OC)c(Cl)c1O [1-(3,5-dichloro-2,6-dihydroxy-4-methoxyphenyl)-1-hexanone]",101 (inactive)
4,CS(=O)(=O)O.O=C1Nc2ccc(-c3cccnc3)cc2C1=Cc1ccc[nH]1 [JAK3 Inhibitor VI],108 (inactive)
5,O=C1c2c(O)ccc(O)c2C(=O)c2c(NCCNCCO)ccc(NCCNCCO)c21 [Mitoxantrone],2090 (active)
6,CC(C)NCC(O)c1ccc(O)c(O)c1 (racemic) [DL-Isoproterenol],93.8 (inactive)
7,CC1=CCC2(C)CCC(O)(C(C)C)C2C(OC(=O)c2ccc(O)cc2)C1 (stereo not given) [Ferutinin],97.8 (inactive)
8,CSCC[C@@H](C=O)NC(=O)[C@H](CC(C)C)NC(=O)[C@H](CC(C)C)NC(C)=O,96.4 (inactive)
9,C=C(C)C1CCC2(C(=O)O)CCC3(C)C(CCC4C5(C)CCC(O)C(C)(C)C5CCC43C)C12 (stereo not given) [Betulinic acid],96.3 (inactive)
10,N#CC(=C(N)Sc1ccccc1N)c1cccc(C(O)c2ccncc2)c1 (stereo not given) [MEK Inhibitor I],98.7 (inactive)
11,COc1cc2c(Nc3ccc(NC(=O)c4ccccc4)cc3)ncnc2cc1OCCCN1CCOCC1,126 (active)
12,Cc1scc2c1N(C(=O)CN1CCN(C)CC1)c1ccccc1NC2=O.Cl.Cl [Telenzepine.2HCl],96.6 (inactive)
13,O=C1c2ccccc2-c2n[nH]c3cccc1c23 [JNK Inhibitor II],90.5 (inactive)
14,CCCC(=O)Oc1ccc2[nH]c(C(=O)c3cc4ccccc4[nH]3)cc2c1 [PDGF Receptor Tyrosine Kinase Inhibitor II],87.9 (inactive)
15,COc1cc(CNC(=O)CCCCC=CC(C)C)ccc1O [Capsaicin],93.8 (inactive)
16,CC(C)(C=O)Cc1cc(C(C)(C)C)c(O)c(C(C)(C)C)c1,92 (inactive)
17,CC(C)C[C@@H](C(=O)O)c1cc(-c2ccc(C(F)(F)F)cc2)cc(-c2ccc(C(F)(F)F)cc2)c1,93.7 (inactive)
18,NC(=O)c1cccc(NC(=O)/C=C/c2c[nH]c3ccccc23)c1 [(E)-3-(3-(1H-indol-3-yl)acrylamido)benzamide],88 (inactive)
19,CN1C(C(=O)Nc2ccccn2)=C(O)c2sccc2S1(=O)=O [Tenoxicam],95 (inactive)
20,COc1ccccc1N1CCN(CCCNc2cc(=O)n(C)c(=O)n2C)CC1.Cl [Urapidil hydrochloride],92.7 (inactive)

row,Structure (SMILES),H1.0 immunofluorescence intensity
1,CCCCCOc1ccccc1C(O)CC#CCCCC(=O)OC (stereo not given),93 (inactive)
2,CSc1ccc2c(c1)N(CCC1CCCCN1C)c1ccccc1S2.Cl (stereo not given) [Thioridazine hydrochloride],110 (inactive)
3,COc1ccc(Cl)cc1C(=O)NCCc1ccc(S(=O)(=O)NC(=O)NC2CCCCC2)cc1 [Glyburide],90.2 (inactive)
4,N#Cc1c(N(CC(=O)[O-])CC(=O)[O-])sc(C(=O)[O-])c1CC(=O)[O-].[Sr+2].[Sr+2],86.6 (inactive)
5,Cc1cc(CS(=O)(=O)c2ccccc2)cc(OCc2ccc(CN3CCC[C@@H]3CO)cc2)c1 [PF-543 hydrochloride],102 (inactive)
6,"OC[C@@H](O)[C@H]1NC[C@@H](O)[C@H]1O [1,4-Dideoxy-1,4-imino-D-mannitol hydrochloride]",87.9 (inactive)
7,Cl.NC(CO)C(=O)NNCc1ccc(O)c(O)c1O (stereo not given) [Benserazide hydrochloride],98.3 (inactive)
8,"CCN(NO)C1=CC(=O)C(=O)C=C1 [ET-3,4-dephostatin]",94.7 (inactive)
9,C=CCc1ccccc1OCC(O)CNC(C)C.Cl (stereo not given) [Alprenolol hydrochloride],103 (inactive)
10,OC1CCN2Cc3ccccc3N=C12 (stereo not given) [Vasicine],98.7 (inactive)
11,"CN(C)C(=O)N=NC(=O)N(C)C [N,N,N',N'-Tetramethylazodicarboxamide]",91.5 (inactive)
12,COc1ccc2c3c1OC1CC(O)C=CC31CCN(C)C2 (stereo not given) [Galanthamine],94 (inactive)
13,COc1cc2ncc(-c3ccccc3)nc2cc1OC [Tyrphostin AG 1296],97.3 (inactive)
14,O=C(O)c1ccc(NC(=O)[C@H](CC2CCCC2)n2cnc(C(F)(F)F)c2)nc1,96.9 (inactive)
15,"O=C(CCCCCCc1ccccc1)c1ncc(-c2ccccn2)o1 [7-phenyl-1-[5-(2-pyridinyl)-1,3-oxazol-2-yl]-1-heptanone]",98.3 (inactive)
16,CC12C=Cc3occc3C1CCC13CC(=O)C(CCC12)C3 (stereo not given) [16-Oxokahweol],91.4 (inactive)
17,CCC1(c2ccccc2)C(=O)NCNC1=O [Primidone],98 (inactive)
18,CC1(C)CC1C(=O)NC(=CCCCCSCC(N)C(=O)O)C(=O)O (stereo not given) [Cilastatin],101 (inactive)
19,O=C1c2c(O)cc(O)cc2OC(c2ccc(O)c(O)c2)C1O (racemic),87.5 (inactive)
20,CCCNCC(O)COc1ccccc1C(=O)CCc1ccccc1.Cl (stereo not given) [Propafenone hydrochloride],99.2 (inactive)
